# Reference: the supplement of paper PMC6555819
# What was measured:
# Test in all cases: PBM binding z-score (relative to random genomic background probes); higher = stronger binding; sequences stand for … in GC…GCGATTGACAGCGTAGAATGAAGG
# [1] = tested on: PPARg:RXRa DBDmut IVT, anti-RXR (DBD mutation: RXRa K156A/R161A, NR concentration 270 nM, RXRa partner concentration 90 nM)
# Summary of the method: (§1)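 Ligand-free nuclear receptor dimers were bound for 1 h to custom Agilent 4×180K protein-binding microarrays. Detection used antibodies against each partner (one per run). Binding z-scores rest on regression-normalized fluorescence, with random background probes as the reference.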
# [2] = tested on: PPARg:RXRa IVT, anti-PPARg (NR concentration 270 nM, RXRa partner concentration 90 nM)
# Summary of the method: as §1
# [3] = tested on: PPARg DBDmut:RXRa IVT, anti-PPARg (DBD mutation: PPARg1 K132A/R137A, NR concentration 270 nM, RXRa partner concentration 90 nM)
# Summary of the method: as §1
# [4] = tested on: PPARg DBDmut IVT, anti-PPARg (DBD mutation: PPARg1 K132A/R137A, NR concentration 270 nM)
# Summary of the method: as §1
# [5] = tested on: PPARg homodimer (NR concentration 180 nM)
# Summary of the method: as §1
# [6] = tested on: PXR:RXRa (NR concentration 270 nM, RXRa partner concentration 90 nM)
# Summary of the method: as §1
# [7] = tested on: PXR homodimer (NR concentration 270 nM)
# Summary of the method: as §1
# [8] = tested on: RARa:RXR (NR concentration 270 nM, RXRa partner concentration 90 nM)
# Summary of the method: as §1
# [9] = tested on: RARa homodimer (NR concentration 270 nM)
# Summary of the method: as §1
# [10] = tested on: RARb:RXRa (NR concentration 270 nM, RXRa partner concentration 90 nM)
# Summary of the method: as §1
# [11] = tested on: RARb homodimer (NR concentration 270 nM)
# Summary of the method: as §1
# [12] = tested on: RARg:RXRa (NR concentration 270 nM, RXRa partner concentration 90 nM)
# Summary of the method: as §1
# [13] = tested on: RARg homodimer (NR concentration 270 nM)
# Summary of the method: as §1
# [14] = tested on: RXRa DBDmut IVT, anti-RXR (DBD mutation: RXRa K156A/R161A, NR concentration 90 nM)
# Summary of the method: as §1
# [15] = tested on: RXRa homodimer (NR concentration 180 nM)
# Summary of the method: as §1
# [16] = tested on: THRa:RXRa (NR concentration 90 nM, RXRa partner concentration 90 nM)
# Summary of the method: as §1
# [17] = tested on: THRa homodimer (NR concentration 90 nM)
# Summary of the method: as §1
# [18] = tested on: VDR homodimer (NR concentration 270 nM)
# Summary of the method: as §1
Sequence,PBM binding z-score [1],PBM binding z-score [2],PBM binding z-score [3],PBM binding z-score [4],PBM binding z-score [5],PBM binding z-score [6],PBM binding z-score [7],PBM binding z-score [8],PBM binding z-score [9],PBM binding z-score [10],PBM binding z-score [11],PBM binding z-score [12],PBM binding z-score [13],PBM binding z-score [14],PBM binding z-score [15],PBM binding z-score [16],PBM binding z-score [17],PBM binding z-score [18]
CAAACTAGGTCACCGGAAGGTCATAGTCCGCATG,8.59,9.21,4.3,3.06,4.74,5.48,1.67,6.36,1.54,5.66,5.85,7.82,6.45,1.8,5.92,4.58,3.33,2.78
CCTGCTAGGACAATGGTCAGCTAAAGCAGCTCGC,0.194,-0.56,-1.25,-2.24,-1.14,-0.961,-0.715,-0.928,-0.846,0.219,-0.0607,-0.421,-0.262,0.179,-0.865,0.0505,-0.399,-0.794
TCTAGCTGGTCACGGAGGTCACACACGACGGGTA,1.56,3.5,0.457,0.217,3.03,4.91,0.955,5.08,1.08,3.81,4.17,4.88,5.01,0.665,5.01,3.67,2.27,2.72
AGAATGAGGTTACCAAAGATCAGTGAAACGCTTG,4.06,3.2,1.32,0.399,0.652,1.56,0.0456,1.9,0.395,2.06,0.66,2.09,1.51,1.14,2.67,2.65,0.639,0.206
TAGCCTAAGTCATGGGCCAGTATACCACGCGAAC,-0.872,-0.144,-0.174,-0.856,-0.397,-0.259,-0.135,0.041,-0.286,0.0943,0.0501,0.0528,0.13,-0.416,0.289,-0.0695,-0.257,-0.135
TGAATGAGGTTTAAGATCAGGGAACGTGGCGTCG,-0.249,0.242,0.0033,-0.732,-0.165,-0.2,-0.311,-0.216,-0.194,0.0151,-0.403,0.0866,0.0198,-0.0681,0.388,0.0282,-0.624,-0.231
AGTCAAAGTTCACTAGGCAACGTAAGATTCAGCT,1.55,3.93,1.31,0.663,1.75,3.81,2.09,3.04,0.611,4.78,3.63,4.84,5.8,4.16,3.89,1.4,-0.365,3.61
ACTTACGGGTCAACGAAGTTATAGCACGCGTATA,2.94,3.94,2.05,3.18,2.32,3.73,0.0102,4.15,0.443,4.15,3.02,5.31,4.65,1.66,5.31,2.78,-0.0625,0.948
TCATATAGGTGAAAGGTGAAAGTCGGTGTGGTAA,7.6,7.55,3.38,1.28,3.1,3.01,0.351,4.34,1.1,2.78,2.31,3.45,1.46,2,4.53,2.15,0.384,0.0995
AGTCAAAGTTCATCTGGGTAACGTAAGATATGCT,1.05,3.77,0.881,0.701,2.39,5.16,5.32,3.69,1.4,4.81,4.07,5.32,5.48,4.78,4.42,2.82,0.135,4.81
CGAACTATGTCAAGGACAGTGAATCTCCGCACGC,3.57,2.11,-0.346,0.361,0.224,-0.112,0.37,0.29,0.0991,0.88,0.507,0.587,0.808,0.328,0.197,1.76,1.21,-0.0899
CCTTACGGGTCAAGGTTATACCACGGGTGGTACG,1.19,3.53,-0.379,-0.205,3.33,3.49,0.498,4.11,1.71,4.21,3.44,4.96,4.75,0.758,5.09,2.97,0.619,1.65
TTACCAAAGTGAAAGGTCGTTGATGCACGCCTTG,-0.147,1.43,0.177,0.436,1.39,2.3,0.329,2.39,-0.107,1.86,1.87,1.64,1.01,0.293,2.65,1.34,-0.34,1.41
TAGCCTAGGTCATTGGACCAGTATAGTACGCATC,1.74,3.17,0.686,-0.0362,1.31,1.66,-0.324,2.35,-0.143,3.65,2.73,3.97,4.37,1.43,3.1,2.85,0.854,1.54
TCTCGGAGGACACGAAAAGTCAGAGCTCGACATC,1.7,0.139,-0.679,-0.502,0.0166,-0.0938,-0.142,0.141,-0.037,1.72,0.803,0.704,1.37,1.08,0.187,1.27,0.205,-0.252
GATACAGGGTCATCTAGAGGCCAGAGTATGGAAA,1.93,3.6,0.707,0.0112,3.91,4.97,0.378,6.28,0.58,4.48,3.71,7.56,5.37,3.39,6.6,3.76,0.837,2.85

Sequence,PBM binding z-score [1],PBM binding z-score [2],PBM binding z-score [3],PBM binding z-score [4],PBM binding z-score [5],PBM binding z-score [6],PBM binding z-score [7],PBM binding z-score [8],PBM binding z-score [9],PBM binding z-score [10],PBM binding z-score [11],PBM binding z-score [12],PBM binding z-score [13],PBM binding z-score [14],PBM binding z-score [15],PBM binding z-score [16],PBM binding z-score [17],PBM binding z-score [18]
TAGCCTAGGTCATTGTGCCAGTATAGTACGCATC,2.37,3.23,-0.0725,0.703,0.97,1.47,0.0622,1.89,-0.0989,3.44,2.7,3.4,3.77,1.9,2.17,2.61,1.03,1.2
CCCACTGGGGCAAAGGTTACCATACTCAGTACGA,5.25,7.1,0.141,-0.557,1.73,2.41,-0.111,3.81,0.0182,2.37,2.15,3.57,1.81,-0.648,3.57,1.8,-0.0576,0.129
CAAACTAGGTCAAAGGTCAACGTCGAGCCAACCA,8.88,9.1,3.12,5.08,10.7,7.11,1.82,9.16,5.04,5.88,5.12,8.91,7.98,2.88,10.3,4.98,2.1,2.86
CGCACTAGGTCATTGACAGGACAGTGAATAGTAA,8.05,8.26,3.67,3.71,2.42,1.82,0.54,2.55,0.834,3.81,2.68,4.77,4.46,2.35,2.57,2.91,1.16,1.54
CGTCCAAGGTCAATGCTAGCTCAGTGAAAGCATT,3.17,3.23,-0.245,-0.858,0.0664,3.48,0.507,3.92,0.334,5.02,3.86,5.61,6.7,3.48,5.19,3.64,2.02,1.83
AGACAAAGTTCAGGACGAGGTAACGTAAAGCACG,-0.362,0.619,0.472,0.977,1.38,3.02,0.806,3.06,0.776,4.18,3.04,4.75,4.73,2.87,2.9,3.86,1.51,2.08
CGAACTAGTTCAAGGACAGTGAATCTCCGCACGC,0.894,-0.296,-0.635,-0.503,0.151,0.352,0.308,0.402,-0.835,1.53,0.95,0.588,0.91,1.78,0.544,2.01,1.47,0.883
CCTAGCAGGCCACGGTCACTCAAGCATTTCGCTT,2.28,1.83,-0.92,-1.29,0.115,-0.147,-0.385,0.307,-0.0441,1.95,1.74,0.739,1.19,0.229,0.221,0.45,0.288,-0.0513
ATCGAACGGTCGAGGTGAGTATAGAGAAAGGGAA,-0.731,0.523,0.835,-0.166,0.13,-0.26,-0.544,-0.1,-0.343,1.19,0.591,0.56,1.16,-0.533,0.211,1.06,0.0248,-0.386
CAAACTAGGTCACGAGGTCAAAGTCCGCTTCCCG,8.56,9.04,2.5,3.48,3.45,6.15,3.42,6.91,1.34,5.48,5.59,7.56,6.9,3.1,7.59,4.76,4.67,4.9
CCTACTGGGCCAACAAGGTCATTGATGCCGATAA,3.7,4.68,-0.0965,-0.198,2.24,3.92,3.62,3.64,0.0671,2.8,3.24,2.97,2.76,0.655,3,3.4,2.41,3.7
ATATGTAGGTGAAGGGTCATTCAGGTTGGTTCGC,8.51,8.85,6.44,4.69,6.22,5.27,2.24,5.79,1.46,3.3,3.76,4.77,3.15,2.06,5.6,3.55,1.35,4.34
CCTCCAAGGTCATAGGAGGTCAGTGAAGACAGAT,2.72,4.01,1.58,0.448,4.5,6.72,4.74,5.96,2.34,5.09,5.33,6.72,7.01,3.01,6.79,5.36,3.1,4.12
ATATGTAGGTTAGCTGGAGTCATTCAGACTAGGC,6.03,6.03,1.63,1.57,0.988,0.231,-0.186,0.556,0.257,0.61,0.259,0.523,0.683,-0.228,0.583,0.807,-0.355,-0.00881
CCTTACGGGTCACTGACAGCTTATAGCATTTGGA,3.83,3.59,0.471,0.264,2.05,2.79,-0.111,3.44,1.14,3.84,2.97,4.67,4.43,2.04,4.76,2.32,0.275,0.89
